Bioassay records deposited in PubChem by The Scripps Research Institute Molecular Screening Center.
The full list was thinned out, with hits kept by preference.
TTR transcr act – activators of transthyretin transcription. SH-SY5Y TTR promoter Gaussia luciferase, luminescence; 100% = recombinant luciferase protein wells. activation, % at 16.7 µM. 1.3% of 92,000 active;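 active means activation above the mean of all tested compounds plus 3 SD, cut at about 9.5% in these data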;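 further: cells exposed to compounds for one day before reading; 0% = median of all test compound wells on the plate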
HuH7 TTR inh – counter-screen for TTR activators: TTR transcription inhibitors in HuH7 cells. shares compounds with TTR transcr act. HuH7 TTR promoter-Gaussia luciferase reporter, luminescence. inhibition, % at 16.7 µM. 4% of 1,100 active;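 active means average inhibition above the solvent-only control wells' mean plus 3 SD, cut at about 15% in these data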;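 further: 0% = cells with DMSO only and 100% = cells with inhibitor control FD; inhibitors lower well luminescence so higher value means more inhibition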
TTR act confirm – human TTR transcription activation, confirmation. activation, % at 16.7 µM. AID 1117280. 1,100 tested, under 10 active. shares compounds with TTR transcr act. SHSY5Y TTR promoter Gaussia luciferase, luminescence; 100% = purified Lucia enzyme wells, no cells;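 active means mean activation above a set limit taken from the earlier primary screen, cut at about 11% in these data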;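 further: 0% = DMSO-treated cells and 100% = recombinant Lucia luciferase without cells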
An asterisk follows results filed as active.

SMILES	TTR transcr act	others
O=c1[nH]c2cc3c(cc2cc1C(c1nnnn1Cc1ccccc1)N1CCCc2ccccc21)OCO3 (stereo unspecified)	0
CCOC(=O)[C@]12CCCC=C1N(Cc1ccc(OC)cc1)C(=O)[C@@H]2CC(=O)N1CCCCC1	0
COc1ccc(N2C(=O)CC(N3CCN(C(=O)c4ccco4)CC3)C2=O)cc1 (stereo unspecified)	-1
Cc1cccc2cc(C(c3nnnn3Cc3ccc4c(c3)OCO4)N3CCCC3)c(=O)[nH]c12 (stereo unspecified)	11*	HuH7 TTR inh=-13;TTR act confirm=1
Cc1ccccc1CN1CCCCC(NC(=O)c2ccc(COc3ccccc3)cc2)C1=O (stereo unspecified)	-4
Cc1ccc(-c2n[nH]c(=S)n2/N=C/c2sccc2C)cc1	1
COc1ccccc1-c1ccc([C@@H]2C[C@H]3[C@H](CON3C)CN2CC2CCCCC2)cc1	1
COc1cccc(N2C(=O)CC(N3CCN(C(=O)c4ccco4)CC3)C2=O)c1 (stereo unspecified)	-1
CC(=Nc1ccccc1)C1=C(O)COC1=O	18*	HuH7 TTR inh=-6;TTR act confirm=0
CCOC(=O)c1cc(C(=O)NN)c(C)nc1C	-1
CCCOc1ccc(-c2nc(CSCC(=O)NC3CC3)c(C)o2)cc1	-1
Cc1cc(N2CCOc3ccccc32)nc2ccccc12	0
CCc1ccc(-n2ncc(Cl)c(Oc3ccc(OC)cc3)c2=O)cc1	-2
O=[N+]([O-])c1ccc(NC(=S)N2CCN(c3ccc(F)cc3)CC2)cc1	-3
O=C(CN(Cc1ccc(Br)cc1)S(=O)(=O)c1ccccc1)NCc1ccccn1	22*	HuH7 TTR inh=-22;TTR act confirm=1
COc1ccc(Cn2ccc3ccc(-c4ccc5ccn(Cc6ccccc6F)c5c4)cc32)cc1	3
CCOC(=O)c1c(CN2CCCCC2)oc2ccc(OC)cc12	-1
O=C(c1ccccc1)C1CCN(c2ncnc3sccc23)CC1	-4
O=C(NC(=S)N1CCOCC1)C12CCC3CC(CC(C3)C1)C2	2
O=C(OCc1cn(Cc2cc(F)ccc2F)nn1)N1CCOCC1	0
O=C(C1CCN(c2nnnn2-c2ccccc2)CC1)N1CCN(c2ccccc2)CC1	-1
COc1ccc(S(=O)(=O)N2CCOCC2)cc1C(=O)Nc1cccc(C(=O)NC2CC2)c1	13*	HuH7 TTR inh=-8;TTR act confirm=2
CCCCNC(=O)N1CCN(c2ccccc2OCC)CC1	-1
CCC[C@H]1[C@@H](OC(=O)NC(CC)CC)CC[C@@]23CCCN2C(=O)CCC[C@@H]13	1
c1ccc(-c2cc(-c3ccncc3)nc3ccc4ccccc4c23)cc1	11*	HuH7 TTR inh=12;TTR act confirm=-1
SMILES	TTR transcr act	others
O=C(c1ccc2c(c1)OCO2)N1CCN(c2ccccc2)CC1	6
CCC[C@H]1[C@@H](N)CC[C@@]23CCCN2C(=O)CCC[C@@H]13	2
Cc1cccc(CSc2nnc(NC(=O)c3ccco3)s2)c1	2
CCOC(=O)c1ccc(NC(=S)N2CCN(C)CC2)cc1	0
CC(=O)Nc1cccc(-c2csc(N)n2)c1	9.7*	HuH7 TTR inh=-13;TTR act confirm=0
O=C(CSc1nc2ccccc2n1-c1ccccc1)NCC1CCCO1 (stereo unspecified)	2
COC(=O)c1ccc(NC(=O)c2cn(-c3cccc(C)n3)cn2)cc1	30*	HuH7 TTR inh=-11;TTR act confirm=0
COc1cc(C(=O)Nc2cccc(-n3cnnn3)c2)cc(OC)c1OC	-1
COC(=O)[C@]12C[C@H](CC(=O)NCc3cccc(C(F)(F)F)c3)C(=O)N(CCc3ccc(OC)c(OC)c3)C1=C[C@H](COCc1ccccc1)O[C@@H]2C	-2
O=C(N/C(=C/c1cccnc1)C(=O)N1CCOCC1)c1ccccc1F	20*	HuH7 TTR inh=-3;TTR act confirm=-1
CC1(C)CC(=O)C=C(c2ccc(Oc3ccccc3)cc2)C1	-3
CC(C)CNC(=O)OCc1cn(Cc2cc(F)ccc2F)nn1	2
COc1ccc(C(=O)O/N=C(\N)Cc2cccs2)cc1OC	3
Cc1ccccc1C(=O)NC1CCCCN(Cc2cccc(Cl)c2)C1=O (stereo unspecified)	-1
CCOC(=O)c1c(C)oc2ccc(O)c(CN3CCCCC3)c12	23*	HuH7 TTR inh=-7;TTR act confirm=0
CCOC(=O)c1cnn2c(C)cc(-c3ccc(F)cc3)nc12	0
COC(=O)[C@]12C[C@H](CC(=O)N3CCOCC3)C(=O)N(Cc3cccc4ccccc34)C1=C[C@H](COCc1ccccc1)O[C@@H]2C	1
CC(C)CNS(=O)(=O)CC1NCc2cc3c(cc21)OCO3 (stereo unspecified)	0
Cc1cc(C)cc(NC(=S)N2CCN(c3ccc(F)cc3)CC2)c1	1
O=C(COC(=O)c1cccc(F)c1)Nc1cccnc1Cl	-1
